Results: PubChem BioAssay (Tox21)
The source made the active and inactive calls. Calls come from the whole dose curve; as a rule, active = well fitted curve in the direction sought with a large enough effect in the repeat runs; inconclusive = weak or mixed curves; inactive = flat fitted curve, though single readings scatter.

Assay: qHTS assay to test for compound auto fluorescence at 590 nm (red) in HEK293 cells (AID 720679)
Conditions: red autofluorescence 540/590 nm; series mostly up to 46 µM
Procedure, shortened: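 HEK293 cells (2,000/well, 10% dialyzed FBS) attached 4-5 hr, then dosed with compound or DMSO and incubated overnight at 37C, 5% CO2. Red fluorescence read at 540/590 nm, Rose Bengal sodium as reference fluorophore.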

Structure (SMILES)	outcome
Oc1ccc(Cl)c2c1CCC2	inactive
O=c1[nH]c(=O)n([C@H]2C[C@H](O)[C@@H](CO)O2)cc1/C=C/Br	inactive
Nc1nc(/C(=C/CC(=O)O)C(=O)N[C@@H]2C(=O)N3C(C(=O)O)=CCS[C@H]23)cs1	inactive
SC1CCCCC1	inactive
C[C@H](Cc1ccc(O)c(O)c1)[C@@H](C)Cc1ccc(O)c(O)c1	inactive
COc1cccc2c1[C@@H]1CN(CCCCn3c(=O)[nH]c4c(sc5ncc(-c6ccccc6)nc54)c3=O)C[C@@H]1CO2	inactive
CON=C1C[C@]2(C[C@@H]3C[C@@H](C/C=C(\C)C[C@@H](C)/C=C/C=C4\CO[C@@H]5[C@H](O)C(C)=C[C@@H](C(=O)O3)[C@]45O)O2)O[C@H](/C(C)=C/C(C)C)[C@H]1C	inactive
CC(C)[N+]1(C)[C@@H]2CC[C@H]1CC(OC(=O)C(CO)c1ccccc1)C2 (some centres not stated)	inactive
CC(C)Cc1ccc([C@H](C)C(=O)O)cc1	inactive
Cc1ccc(C(C)(C)c2ccc(C)cc2)cc1	inactive
Nc1c(CC(=O)O)cccc1C(=O)c1ccccc1	inactive
CC(=O)NC[C@H]1CN(c2ccc(N3CCOCC3)c(F)c2)C(=O)O1	inactive
CCCCCCCCCCCCN1CCCC1=O	inactive
O=C(O)COc1ccc(C(=O)c2cccs2)c(Cl)c1Cl	inactive
O=C1CCC(c2ccc(-n3ccnc3)cc2)=NN1	inactive
O=[N+]([O-])c1ccc(O)c2ncccc12	inactive
CC(C)C[C@H](NC(=O)[C@@H](COC(C)(C)C)NC(=O)[C@H](Cc1ccc(O)cc1)NC(=O)[C@H](CO)NC(=O)[C@H](Cc1c[nH]c2ccccc12)NC(=O)[C@H](Cc1cnc[nH]1)NC(=O)[C@@H]1CCC(=O)N1)C(=O)N[C@@H](CCCN=C(N)N)C(=O)N1CCC[C@H]1C(=O)NNC(N)=O	inactive
CC[C@@H](C(=O)[C@@H](C)[C@@H](O)[C@H](C)CCc1ccc(C)c(O)c1C(=O)O)[C@H]1O[C@](CC)([C@H]2CC[C@](O)(CC)[C@H](C)O2)C[C@@H]1C	inactive
CCCCC/C=C\C=C\C(=O)OCC	inactive

Structure (SMILES)	outcome
CCCn1c(=O)[nH]c(=O)c2[nH]cnc21	inactive
CO[C@H]1C[C@@H]2CC[C@@H](C)[C@@](O)(O2)C(=O)C(=O)N2CCCC[C@H]2C(=O)O[C@H]([C@H](C)C[C@@H]2CC[C@@H](O)[C@H](OC)C2)CC(=O)[C@H](C)C=C(C)[C@@H](O)[C@@H](OC)C(=O)[C@H](C)C[C@H](C)/C=C/C=CC=C1C	inactive
CC(=O)OCC(=O)[C@@]1(O)CC[C@H]2[C@@H]3CCC4=CC(=O)CC[C@]4(C)C3=CC[C@@]21C	inactive
O=C(O)c1ccc(NC2OC[C@@H](O)[C@H](O)[C@H]2O)cc1 (some centres not stated)	inactive
O=C1CCCCCCCCCCCCCC1	inactive
C/C(=C(/CCO)SSCC1CCCO1)N(C=O)Cc1cnc(C)nc1N (configuration not stated)	inactive
CN(Cc1ccccc1)Cc1ccccc1	inactive
CCCCCCCC[N+](C)(C)CCCCCCCC	inactive
CO[C@H](C(=O)[C@@H](O)[C@@H](C)O)C1Cc2cc3cc(O[C@H]4C[C@@H](O[C@H]5C[C@@H](O)[C@H](O)[C@@H](C)O5)[C@@H](O)[C@@H](C)O4)c(C)c(O)c3c(O)c2C(=O)[C@H]1O[C@H]1C[C@@H](O[C@H]2C[C@@H](O[C@H]3C[C@](C)(O)[C@H](O)[C@@H](C)O3)[C@H](O)[C@@H](C)O2)[C@H](O)[C@@H](C)O1 (some centres not stated)	inactive
CC(C)(O/N=C(\C(=O)N[C@@H]1C(=O)N2C(C(=O)[O-])=C(C[n+]3ccccc3)CS[C@H]12)c1csc(N)n1)C(=O)O	inactive
Cc1cccc(C)c1NC(=O)C1CCCCN1C (configuration not stated)	inactive
C[C@@H]1O[C@@H]1P(=O)(O)O	inactive
c1ccc2c(c1)OCC(CN1CCCCC1)O2 (configuration not stated)	inactive
C=C1C(=C/C=C2\CCC[C@]3(C)[C@@H]([C@H](C)CCCC(C)C)CC[C@@H]23)C[C@@H](O)C[C@@H]1O	inactive
N=C(N)n1cccn1	inactive
CCCC(CCC)C(=O)OC1C[C@H]2CC[C@@H](C1)[N+]2(C)C (some centres not stated)	inactive
C[N+](C)(C)CCOP(=O)(O)OP(=O)([O-])OC[C@H]1O[C@@H](n2ccc(N)nc2=O)[C@H](O)[C@@H]1O	inactive
CN(C)CCC(O)(c1ccccc1)c1ccccc1Cl (configuration not stated)	inactive
